According to the supplement of paper PMC11732987, “Enantioselective OTUD7B fragment discovery through chemoproteomics screening and high-throughput optimisation” (Communications Chemistry, 2025):

Assays:
Assay in all cases: log2 ratio of Biotin-Ahx-Ub-VS probe labelling (fragment/DMSO); higher = less target engagement (more negative = stronger competition), active = hit call of the paper (q ≤ 0.05, log2 ratio ≤ -1)
Settings in all cases: compound concentration: 200 uM; treatment time: 3 h
USP9X = USP9X (UniProt Q93008)
In short: (§1)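 HEK293T lysate in Tris/CHAPS/IGEPAL buffer with protease inhibitors (495 µg per sample) was given fragment at 200 µM or vehicle for 3 h, in triplicate. It then received Biotin-Ahx-Ub-VS at 0.5 µM final for 1 h. Labelled DUBs were NeutrAvidin-enriched, digested with LysC and trypsin, and run by diaPASEF LC-MS/MS. Values are average log2 fragment/vehicle ratios by unpaired t-test on global-median-normalised Spectronaut quantities of proteins with ≥2 unique peptides.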

UniProt O00487 = target: UniProt O00487
Chain of UniProt O00487 (O00487 whole entry): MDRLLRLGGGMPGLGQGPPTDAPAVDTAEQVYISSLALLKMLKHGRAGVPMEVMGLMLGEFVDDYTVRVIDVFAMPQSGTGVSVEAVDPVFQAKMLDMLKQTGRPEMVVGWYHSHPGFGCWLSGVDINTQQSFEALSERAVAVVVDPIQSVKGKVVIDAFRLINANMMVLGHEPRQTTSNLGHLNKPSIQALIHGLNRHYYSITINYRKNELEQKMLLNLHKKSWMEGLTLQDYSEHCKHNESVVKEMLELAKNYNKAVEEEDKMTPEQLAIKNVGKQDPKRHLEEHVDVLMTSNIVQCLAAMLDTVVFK
In short: as §1

UniProt O00507 = target: UniProt O00507
Chain of UniProt O00507 (O00507 whole entry): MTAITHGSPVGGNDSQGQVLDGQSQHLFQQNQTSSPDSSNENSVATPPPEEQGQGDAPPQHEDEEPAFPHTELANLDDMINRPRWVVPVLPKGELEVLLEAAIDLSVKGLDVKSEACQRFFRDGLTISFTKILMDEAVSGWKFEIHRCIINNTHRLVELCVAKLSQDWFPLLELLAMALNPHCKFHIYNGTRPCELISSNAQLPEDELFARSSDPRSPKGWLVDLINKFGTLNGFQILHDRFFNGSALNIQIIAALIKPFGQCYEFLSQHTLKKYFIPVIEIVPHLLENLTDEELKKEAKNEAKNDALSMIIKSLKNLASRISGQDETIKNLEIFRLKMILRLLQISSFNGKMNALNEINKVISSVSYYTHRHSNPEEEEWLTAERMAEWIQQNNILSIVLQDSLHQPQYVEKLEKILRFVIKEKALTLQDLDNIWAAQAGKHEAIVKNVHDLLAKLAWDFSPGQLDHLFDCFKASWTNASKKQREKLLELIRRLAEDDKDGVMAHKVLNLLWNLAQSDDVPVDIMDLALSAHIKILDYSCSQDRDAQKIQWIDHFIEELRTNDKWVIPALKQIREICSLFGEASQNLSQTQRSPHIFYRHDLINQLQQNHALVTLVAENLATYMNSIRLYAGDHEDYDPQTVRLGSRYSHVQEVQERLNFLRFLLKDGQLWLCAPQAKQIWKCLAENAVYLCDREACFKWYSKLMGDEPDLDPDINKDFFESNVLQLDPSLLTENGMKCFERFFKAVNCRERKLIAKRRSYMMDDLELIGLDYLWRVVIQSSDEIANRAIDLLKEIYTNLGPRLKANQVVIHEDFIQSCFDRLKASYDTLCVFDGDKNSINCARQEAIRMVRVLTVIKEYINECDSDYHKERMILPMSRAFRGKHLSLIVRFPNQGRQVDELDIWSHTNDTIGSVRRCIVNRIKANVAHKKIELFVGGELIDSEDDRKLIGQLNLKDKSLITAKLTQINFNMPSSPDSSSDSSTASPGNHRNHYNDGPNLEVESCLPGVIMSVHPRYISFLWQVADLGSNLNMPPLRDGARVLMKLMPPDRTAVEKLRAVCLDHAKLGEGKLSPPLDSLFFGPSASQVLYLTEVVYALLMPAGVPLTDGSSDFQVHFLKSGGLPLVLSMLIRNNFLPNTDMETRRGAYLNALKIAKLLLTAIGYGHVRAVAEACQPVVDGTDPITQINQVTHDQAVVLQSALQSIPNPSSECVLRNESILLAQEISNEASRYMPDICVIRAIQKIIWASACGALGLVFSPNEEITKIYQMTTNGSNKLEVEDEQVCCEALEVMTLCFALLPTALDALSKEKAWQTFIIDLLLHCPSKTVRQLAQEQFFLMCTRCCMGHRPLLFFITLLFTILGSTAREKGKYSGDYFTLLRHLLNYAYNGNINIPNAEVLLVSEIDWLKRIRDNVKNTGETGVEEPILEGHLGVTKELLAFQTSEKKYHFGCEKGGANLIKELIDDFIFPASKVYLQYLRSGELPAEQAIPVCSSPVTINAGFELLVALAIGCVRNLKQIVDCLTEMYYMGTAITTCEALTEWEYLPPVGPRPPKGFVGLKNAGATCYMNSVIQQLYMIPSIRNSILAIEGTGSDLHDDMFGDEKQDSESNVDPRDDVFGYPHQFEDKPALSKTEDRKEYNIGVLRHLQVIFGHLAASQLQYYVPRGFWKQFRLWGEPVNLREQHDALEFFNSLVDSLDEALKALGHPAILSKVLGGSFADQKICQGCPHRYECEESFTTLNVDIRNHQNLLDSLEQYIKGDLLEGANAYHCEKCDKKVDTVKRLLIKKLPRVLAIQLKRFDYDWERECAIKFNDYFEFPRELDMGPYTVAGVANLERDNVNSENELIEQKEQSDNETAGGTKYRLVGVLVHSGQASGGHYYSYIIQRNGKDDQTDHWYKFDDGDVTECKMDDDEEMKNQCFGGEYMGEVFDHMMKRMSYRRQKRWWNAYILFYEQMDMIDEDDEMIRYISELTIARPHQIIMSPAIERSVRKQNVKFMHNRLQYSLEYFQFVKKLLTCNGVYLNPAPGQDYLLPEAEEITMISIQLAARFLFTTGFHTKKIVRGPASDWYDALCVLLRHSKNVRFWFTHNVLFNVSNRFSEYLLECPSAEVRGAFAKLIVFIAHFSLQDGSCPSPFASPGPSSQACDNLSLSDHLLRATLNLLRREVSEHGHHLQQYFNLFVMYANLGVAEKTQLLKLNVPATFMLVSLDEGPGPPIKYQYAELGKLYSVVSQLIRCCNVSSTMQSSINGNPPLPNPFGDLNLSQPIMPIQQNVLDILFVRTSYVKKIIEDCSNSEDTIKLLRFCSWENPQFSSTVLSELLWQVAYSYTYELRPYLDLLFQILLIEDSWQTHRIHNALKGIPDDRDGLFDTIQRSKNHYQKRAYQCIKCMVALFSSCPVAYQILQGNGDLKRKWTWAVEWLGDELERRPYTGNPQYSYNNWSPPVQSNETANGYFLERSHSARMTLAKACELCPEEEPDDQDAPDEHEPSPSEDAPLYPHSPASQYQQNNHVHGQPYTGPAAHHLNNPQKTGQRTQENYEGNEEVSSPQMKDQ
In short: as §1

UniProt P51784 = target: UniProt P51784
Chain of UniProt P51784 (P51784 whole entry): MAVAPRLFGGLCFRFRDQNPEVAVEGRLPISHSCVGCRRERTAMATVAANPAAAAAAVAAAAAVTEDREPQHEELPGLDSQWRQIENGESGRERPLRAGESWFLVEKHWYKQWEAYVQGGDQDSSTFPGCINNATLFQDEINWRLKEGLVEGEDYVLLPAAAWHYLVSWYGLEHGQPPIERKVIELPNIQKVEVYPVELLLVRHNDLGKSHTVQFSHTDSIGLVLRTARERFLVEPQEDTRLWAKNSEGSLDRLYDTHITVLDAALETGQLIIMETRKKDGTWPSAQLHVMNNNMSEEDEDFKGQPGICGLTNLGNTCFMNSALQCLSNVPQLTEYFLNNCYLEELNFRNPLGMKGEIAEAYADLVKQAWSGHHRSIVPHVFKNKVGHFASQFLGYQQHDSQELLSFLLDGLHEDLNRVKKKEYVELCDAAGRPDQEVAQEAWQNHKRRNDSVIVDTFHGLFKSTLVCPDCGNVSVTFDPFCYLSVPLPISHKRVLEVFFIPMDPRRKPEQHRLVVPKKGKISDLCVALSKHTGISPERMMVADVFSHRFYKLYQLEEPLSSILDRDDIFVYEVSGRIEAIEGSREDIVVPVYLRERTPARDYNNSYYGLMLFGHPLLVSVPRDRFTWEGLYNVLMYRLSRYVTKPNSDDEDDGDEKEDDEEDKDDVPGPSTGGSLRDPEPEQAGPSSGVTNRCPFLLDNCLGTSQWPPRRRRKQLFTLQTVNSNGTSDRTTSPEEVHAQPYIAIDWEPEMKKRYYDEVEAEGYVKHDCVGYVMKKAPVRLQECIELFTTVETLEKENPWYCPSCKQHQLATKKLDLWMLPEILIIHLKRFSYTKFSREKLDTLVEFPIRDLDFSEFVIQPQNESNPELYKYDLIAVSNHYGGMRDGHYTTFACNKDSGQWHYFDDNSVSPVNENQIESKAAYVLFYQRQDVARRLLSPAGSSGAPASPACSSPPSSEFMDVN
In short: as §1

UniProt Q5T2D3 = target: T1, UniProt Q5T2D3
T1 sequence (whole entry): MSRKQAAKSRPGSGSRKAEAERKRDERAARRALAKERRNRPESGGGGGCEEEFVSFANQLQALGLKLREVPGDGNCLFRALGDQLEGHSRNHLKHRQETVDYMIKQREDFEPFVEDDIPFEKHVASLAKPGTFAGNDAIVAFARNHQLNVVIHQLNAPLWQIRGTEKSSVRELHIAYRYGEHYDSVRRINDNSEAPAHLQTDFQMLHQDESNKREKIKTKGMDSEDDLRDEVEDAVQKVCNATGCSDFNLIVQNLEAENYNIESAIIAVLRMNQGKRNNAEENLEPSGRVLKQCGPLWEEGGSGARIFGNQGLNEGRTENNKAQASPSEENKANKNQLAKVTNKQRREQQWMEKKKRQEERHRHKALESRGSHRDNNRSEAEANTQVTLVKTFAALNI
In short: as §1

UniProt Q8TE49 = target: T2, UniProt Q8TE49
T2 sequence (whole entry): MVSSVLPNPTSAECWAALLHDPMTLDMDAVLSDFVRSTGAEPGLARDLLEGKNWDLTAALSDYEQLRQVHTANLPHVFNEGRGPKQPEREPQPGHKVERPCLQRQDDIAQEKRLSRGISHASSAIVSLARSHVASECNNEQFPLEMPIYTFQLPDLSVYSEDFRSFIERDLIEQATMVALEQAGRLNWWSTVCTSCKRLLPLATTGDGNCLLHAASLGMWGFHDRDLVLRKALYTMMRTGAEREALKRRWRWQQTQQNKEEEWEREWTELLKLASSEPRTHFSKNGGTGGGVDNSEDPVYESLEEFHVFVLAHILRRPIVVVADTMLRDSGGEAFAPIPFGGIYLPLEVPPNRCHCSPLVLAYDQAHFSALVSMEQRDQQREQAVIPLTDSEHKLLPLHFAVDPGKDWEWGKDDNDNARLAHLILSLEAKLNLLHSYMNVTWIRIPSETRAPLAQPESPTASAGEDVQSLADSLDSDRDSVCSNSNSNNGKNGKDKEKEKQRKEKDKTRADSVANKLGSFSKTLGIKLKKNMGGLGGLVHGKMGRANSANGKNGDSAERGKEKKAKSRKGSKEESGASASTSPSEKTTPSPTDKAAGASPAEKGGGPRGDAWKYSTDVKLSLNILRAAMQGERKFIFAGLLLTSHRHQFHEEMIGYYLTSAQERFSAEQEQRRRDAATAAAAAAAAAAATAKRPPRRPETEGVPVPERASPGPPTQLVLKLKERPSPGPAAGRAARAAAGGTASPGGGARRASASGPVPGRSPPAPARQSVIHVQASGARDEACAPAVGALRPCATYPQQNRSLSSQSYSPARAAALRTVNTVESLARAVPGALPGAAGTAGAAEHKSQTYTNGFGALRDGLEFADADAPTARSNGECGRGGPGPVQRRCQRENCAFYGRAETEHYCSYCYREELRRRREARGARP
In short: as §1

UniProt Q9P2H5 = target: T3, UniProt Q9P2H5
T3 sequence (whole entry): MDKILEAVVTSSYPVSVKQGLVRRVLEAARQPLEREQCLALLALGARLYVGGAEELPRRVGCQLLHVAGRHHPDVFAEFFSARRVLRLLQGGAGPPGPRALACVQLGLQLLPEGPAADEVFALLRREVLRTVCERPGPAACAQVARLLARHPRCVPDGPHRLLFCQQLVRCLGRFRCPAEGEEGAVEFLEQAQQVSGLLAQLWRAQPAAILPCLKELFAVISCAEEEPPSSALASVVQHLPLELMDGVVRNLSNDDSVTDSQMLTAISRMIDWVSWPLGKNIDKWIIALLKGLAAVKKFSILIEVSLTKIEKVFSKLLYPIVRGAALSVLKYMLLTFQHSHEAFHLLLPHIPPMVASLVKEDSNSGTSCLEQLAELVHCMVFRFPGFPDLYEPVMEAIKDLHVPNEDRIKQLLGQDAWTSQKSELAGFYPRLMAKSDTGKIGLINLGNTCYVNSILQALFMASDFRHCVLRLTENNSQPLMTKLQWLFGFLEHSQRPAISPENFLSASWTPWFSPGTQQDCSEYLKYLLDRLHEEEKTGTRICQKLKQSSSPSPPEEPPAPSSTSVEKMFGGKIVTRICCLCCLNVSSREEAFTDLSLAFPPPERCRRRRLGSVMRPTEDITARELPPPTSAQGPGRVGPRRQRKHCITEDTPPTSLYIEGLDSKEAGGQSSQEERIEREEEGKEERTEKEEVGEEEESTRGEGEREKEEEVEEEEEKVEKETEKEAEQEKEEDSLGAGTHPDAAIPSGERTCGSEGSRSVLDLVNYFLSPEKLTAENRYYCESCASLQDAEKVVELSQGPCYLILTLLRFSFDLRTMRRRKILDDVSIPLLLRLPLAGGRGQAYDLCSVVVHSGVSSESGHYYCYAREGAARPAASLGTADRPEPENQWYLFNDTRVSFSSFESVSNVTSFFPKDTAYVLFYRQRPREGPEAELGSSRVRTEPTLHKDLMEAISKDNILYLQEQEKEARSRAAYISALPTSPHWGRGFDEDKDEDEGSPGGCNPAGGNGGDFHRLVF
In short: as §1

UniProt Q9UGI0 = target: T4, UniProt Q9UGI0
T4 sequence (whole entry): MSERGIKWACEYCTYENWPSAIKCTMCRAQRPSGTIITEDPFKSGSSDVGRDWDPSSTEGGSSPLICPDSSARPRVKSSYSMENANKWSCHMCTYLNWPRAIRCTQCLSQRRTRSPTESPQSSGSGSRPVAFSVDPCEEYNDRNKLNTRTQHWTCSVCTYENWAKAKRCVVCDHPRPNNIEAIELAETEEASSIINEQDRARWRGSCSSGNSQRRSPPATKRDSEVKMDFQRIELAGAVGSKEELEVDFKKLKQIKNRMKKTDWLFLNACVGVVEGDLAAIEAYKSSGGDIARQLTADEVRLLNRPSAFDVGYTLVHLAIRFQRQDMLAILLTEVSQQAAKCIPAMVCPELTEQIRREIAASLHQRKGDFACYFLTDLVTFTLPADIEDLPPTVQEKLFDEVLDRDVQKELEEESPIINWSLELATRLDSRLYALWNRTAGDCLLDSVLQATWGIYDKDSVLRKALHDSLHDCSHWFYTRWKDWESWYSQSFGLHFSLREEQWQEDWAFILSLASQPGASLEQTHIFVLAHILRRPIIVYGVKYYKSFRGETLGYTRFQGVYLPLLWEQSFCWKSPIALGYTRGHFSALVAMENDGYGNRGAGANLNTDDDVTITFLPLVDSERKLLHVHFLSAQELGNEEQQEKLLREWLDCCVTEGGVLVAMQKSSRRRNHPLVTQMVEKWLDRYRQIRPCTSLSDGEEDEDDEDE
In short: as §1

YOD1 = target: T5, YOD1 (UniProt Q5VVQ6)
T5 sequence (whole entry): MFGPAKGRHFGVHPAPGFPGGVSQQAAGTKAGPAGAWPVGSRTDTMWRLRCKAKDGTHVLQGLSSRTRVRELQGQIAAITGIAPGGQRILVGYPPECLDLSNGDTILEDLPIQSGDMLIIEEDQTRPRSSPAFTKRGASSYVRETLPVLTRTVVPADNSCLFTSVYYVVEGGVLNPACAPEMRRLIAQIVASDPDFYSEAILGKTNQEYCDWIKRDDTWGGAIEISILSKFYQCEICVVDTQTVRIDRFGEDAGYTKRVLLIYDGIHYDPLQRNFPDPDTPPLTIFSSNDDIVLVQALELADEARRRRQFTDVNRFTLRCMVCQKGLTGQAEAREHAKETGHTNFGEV
In short: as §1

Measured: log2 ratio of Biotin-Ahx-Ub-VS probe labelling

CCN(Cc1ccc(C#N)cc1F)C(=O)CCl
active: UniProt Q9UGI0 -1.27
inactive: USP9X -0.229 | UniProt O00487 -0.0587 | UniProt O00507 -0.396 | UniProt P51784 -0.331 | UniProt Q5T2D3 -0.313 | UniProt Q8TE49 -0.525 | UniProt Q9P2H5 -0.207 | YOD1 -0.251
